Test [1] can be described thus: Nuclear factor erythroid 2-related factor 2/antioxidant responsive element (Nrf2/ARE) small molecule agonists: qHTS cell viability counter screen in human keratinocytes (AID 1919968; active means well fitted curve in the direction sought with a large enough effect in the repeat runs; an effect the other way counts as inactive or inconclusive; further: nearly all actives have a fitted effect of over 55% in size; further: potency means the concentration at half of the fitted maximal effect). The essentials: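 Parallel cytotoxicity read: KeratinoSens HaCaT cells, compound treatment 23 h, viability by CellTiter-Fluor fluorescence 1 h post-reagent.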
(In qHTS, concentration-response curves come from the screen itself.)

Test [2] is described as follows: Nuclear factor erythroid 2-related factor 2/antioxidant responsive element (Nrf2/ARE) small molecule agonists: luciferase reporter gene qHTS assay in human keratinocytes (AID 1919969). Further: nearly all actives have a fitted effect of over 35% in size. Further: potency means the concentration at half of the fitted maximal effect. Background: Reporter assays use an easily measured gene product as a stand-in for the process of interest.
Test [3] concerns the target Gonadotropin-releasing hormone receptor (Homo sapiens) (UniProt P30968). Briefly: Human gonadotropin-releasing hormone receptor (GnRHR) small molecule agonists, calcium flux assay in GnRHR-HEK293 cells (AID 1920063). Further: nearly all actives have a fitted effect of over 35% in size. Further: potency means the concentration at half of the fitted maximal effect. A digest of the protocol: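 Calcium flux, agonist mode, human GnRHR stably integrated in HEK293; dye 1 h at 37 C before compound; Ex/Em=480/540 kinetic read, 3 min; 15 concentrations, triplicate.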

Test [4] deals with KiSS-1 receptor (Homo sapiens) (UniProt Q969F8). Briefly: Human kisspeptin (KISS1R) small molecule agonists, calcium flux assay in KISS1R-HEK293 cells (AID 1920064; active means well fitted curve in the direction sought with a large enough effect in the repeat runs; an effect the other way counts as inactive or inconclusive). The essentials:
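Triplicate 15-concentration series were applied to dye-loaded human KISS1R HEK293 cells, and agonist-evoked calcium fluorescence was captured for 3 min.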
Background: Calcium assays in cells follow changes in intracellular calcium, usually with a dye or a luminescent sensor.

Test [5] can be described thus: G protein-coupled receptor (GPCR) small molecule agonists, calcium flux assay: HEK293 wild type cell line counter screen (AID 1920065). A digest of the protocol: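 Non-specific calcium responders were flagged by adding DMSO-dissolved compounds to dye-loaded cells and reading 480/540 nm fluorescence each second for 3 min; ATP served as positive control.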
Test [6] is described as follows: p53 small molecule agonists, cell-based qHTS assay with human liver microsomes (AID 1963577).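 Further: p53 response element beta-lactamase reporter cells with liver microsomes plus NADPH.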 A digest of the protocol: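 Steps: plate p53RE-bla cells, incubate 5 h at 37 C; add compound in DMSO; add microsomes (0.5 mg/mL final) and NADPH (0.5 mg/mL final); incubate 16 h at 37 C; add LiveBLAzer, 2 h RT; read fluorescence.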
A short description of test [7]: p53 small molecule agonists, cell-based qHTS assay with rat liver microsomes (AID 1963578). The essentials:
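Metabolic activation is supplied by rat liver microsomes with NADPH (each 0.5 mg/mL final). p53RE-bla cells incubate with compound 16 h at 37 C; reporter activity is measured by LiveBLAzer fluorescence.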

Test [8] in a line: p53 small molecule agonists, cell-based qHTS assay with human liver microsomes: qHTS cell viability counter screen (AID 1963579). Further: nearly all actives have a fitted effect of over 45% in size. Further: potency means the concentration at half of the fitted maximal effect. A digest of the protocol:
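After the 460/530 nm beta-lactamase read, CellTiter-Glo was added to the same wells and luminescence measured after 30 min at room temperature, giving viability of p53RE-bla cells treated 16 h with compounds plus microsomes and NADPH.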

Test [9] in a line: p53 small molecule agonists, cell-based qHTS assay with rat liver microsomes: qHTS cell viability counter screen (AID 1963580). Further: nearly all actives have a fitted effect of over 45% in size. A digest of the protocol:
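Rat liver microsome (0.5 mg/mL final) and NADPH (0.5 mg/mL final) co-incubation with compounds for 16 h at 37 C on HCT-116 p53RE-bla cells; cytotoxicity taken from intracellular ATP luminescence.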

The nature of test [10]: p53 small molecule agonists, cell-based qHTS assay: qHTS cell viability counter screen (AID 1963581). Further: nearly all actives have a fitted effect of over 45% in size. The essentials:
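Multiplexed with the reporter read, a CellTiter-Glo step (30 min, room temperature) gauges ATP-based viability of HCT-116 p53RE-bla cells after 16 h compound incubation at 37 C.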

The nature of test [11]: p53 small molecule agonists, cell-based qHTS assay (AID 1963582; active means well fitted activation curve with a large enough effect in the signal ratio in the repeat runs, not every such curve was filed as active; the % refers to the signal ratio). A digest of the protocol:
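Beta-lactamase reporter cells (p53RE-bla) treated with compounds for 16 h at 37 C; FRET substrate, 2 h, room temperature; fluorescence intensity.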

Test [12] concerns the target 5-hydroxytryptamine receptor 2A (Homo sapiens) (UniProt P28223). Briefly: 5-hydroxytryptamine receptor 2A (HTR2A) small molecule antagonists, cell-based qHTS assay (AID 1963586). Further: nearly all actives have a fitted effect of over 45% in size. Further: potency means the concentration at half of the fitted maximal effect. A digest of the protocol:
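CHO cells stably expressing human HTR2A were plated for 18 h at 37 C, then loaded with calcium dye for 1 h. Compounds were preincubated 5 min at room temperature before DOI (4 nM solution) was added. Kinetic fluorescence was read for 3 min.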

For test [13] the target is unchanged. Nature of the test: 5-hydroxytryptamine receptor 2A (HTR2A) small molecule agonists, cell-based qHTS assay (AID 1963587). Further: nearly all actives have a fitted effect of over 30% in size. Further: potency means the concentration at half of the fitted maximal effect. A digest of the protocol:
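Kinetic calcium-flux fluorescence (2 min, 1 sec intervals) after compound addition in agonist mode. HTR2A-CHO cells were cultured 18 h, then dye-loaded 1 h at 37 C.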

For test [14], the target named is Muscarinic acetylcholine receptor M1 (Homo sapiens) (UniProt P11229). Briefly: Cholinergic receptor muscarinic 1 (CHRM1) small molecule antagonists, cell-based qHTS assay (AID 1963588). Further: nearly all actives have a fitted effect of over 40% in size. Further: potency means the concentration at half of the fitted maximal effect. A digest of the protocol:
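Compounds were tested at 15 concentrations in three independent runs. Dye-loaded CHRM1-CHO cells were exposed 5 min at room temperature before stimulation by acetylcholine added at 50nM. Intracellular calcium was read kinetically on FDSS for 3 min.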

Test [15] in a line: cAMP Responsive Elements (CRE) small molecule agonists, cell-based qHTS assay (AID 1963590). The essentials:
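Quantitative HTS for CRE agonists: HEK 293T CRE-bla cells, overnight plating, 3 h compound incubation at 37 C/5% CO2, then 2 h room-temperature LiveBLAzer B/G FRET substrate loading.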

Test [16] can be described thus: cAMP Responsive Elements (CRE) small molecule antagonists, cell-based qHTS assay (AID 1963591; active means well fitted inhibition curve with a large enough effect in the signal ratio in the repeat runs, not every such curve was filed as active; the % refers to the signal ratio). The essentials:
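Fluorescence intensity from cleaved LiveBLAzer B/G substrate (2 h, room temperature) quantified CRE-bla activity in HEK 293T cells exposed 3 h to compound with 0.25 uM final NKH477.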

Test [17] has as its target Beta-2 adrenergic receptor (Homo sapiens) (UniProt P07550). Nature of the test: Adrenergic beta2 receptor (ADRB2) small molecule antagonists, cell-based qHTS assay (AID 1963592). Further: series mostly up to about 92 µM; nearly all actives have a fitted effect of over 50% in size. A digest of the protocol:
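Assay format: CHO-ADRB2 cells, 18-20hr seeding at 37C/5% CO2, then compound plus 1nM isoproterenol agonist mix for 0.5hr RT. Homogeneous time-resolved fluorescence cAMP detection after 1hr, expressed as 665/615 nm ratio.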

Test [18] addresses D(2) dopamine receptor (Homo sapiens) (UniProt P14416). Nature of the test: Dopamine D2 receptor (DRD2) small molecule antagonists, cell-based qHTS assay (AID 1963595; active means well fitted inhibition curve with a large enough effect in the signal ratio in the repeat runs, with a control signal flat; the % refers to the signal ratio; further: potency means the concentration at half of the fitted maximal effect). A digest of the protocol:
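Readout: HTRF cAMP, cAMP-d2 competing with cellular cAMP for anti-cAMP cryptate, read after 1 h. Cells: DRD2-HEK293. Conditions: 0.1 mM Ro20-1724, 12 nM quinpirole, 200 nM NKH477, 30 min RT.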

For test [19], the target named is Muscarinic acetylcholine receptor M1 (Homo sapiens) (UniProt P11229). Briefly: Cholinergic receptor muscarinic 1 (CHRM1) small molecule agonists, cell-based qHTS assay (AID 1963589). Further: nearly all actives have a fitted effect of over 35% in size. A digest of the protocol:
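qHTS, 15-point titration, 3 independent runs: compounds pin-transferred onto dye-loaded CHRM1-CHO cells (human M1), calcium fluorescence followed every second to detect agonism.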

For test [20], the target named is D(2) dopamine receptor (Homo sapiens) (UniProt P14416). Briefly: Dopamine D2 receptor (DRD2) small molecule agonists, cell-based qHTS assay (AID 1963594). Further: nearly all actives have a fitted effect of over 35% in size. A digest of the protocol:
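cAMP accumulation in DRD2-HEK293 cells measured by HTRF after 1 h detection; compounds added 10 min before NKH477 (200nM […]) forskolin-analogue stimulation, 30 min at room temperature, with Ro20-1724 present at 0.1 mM final.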

“And” between values parts separate entries of the source, which are not always exact repeats. Equal entries are not always repeated. Inconclusive results are not listed. A structure can be active in one record and inactive in another. The source made the active and inactive calls. Unless noted, the call rests on the fitted dose curve.

Chain of KiSS-1 receptor (Homo sapiens) (Q969F8 whole entry, looked up): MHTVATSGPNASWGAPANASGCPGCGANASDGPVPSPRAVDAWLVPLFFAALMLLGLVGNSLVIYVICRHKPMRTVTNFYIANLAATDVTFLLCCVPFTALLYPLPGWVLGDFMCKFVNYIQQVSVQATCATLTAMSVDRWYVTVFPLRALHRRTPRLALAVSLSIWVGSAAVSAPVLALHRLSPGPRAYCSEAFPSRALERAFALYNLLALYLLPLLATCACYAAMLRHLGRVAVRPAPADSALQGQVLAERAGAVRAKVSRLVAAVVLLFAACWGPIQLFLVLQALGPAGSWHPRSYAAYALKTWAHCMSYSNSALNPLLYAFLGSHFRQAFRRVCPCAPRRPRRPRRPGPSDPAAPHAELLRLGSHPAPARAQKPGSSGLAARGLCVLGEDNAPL
Chain of Muscarinic acetylcholine receptor M1 (Homo sapiens) (P11229 whole entry, looked up): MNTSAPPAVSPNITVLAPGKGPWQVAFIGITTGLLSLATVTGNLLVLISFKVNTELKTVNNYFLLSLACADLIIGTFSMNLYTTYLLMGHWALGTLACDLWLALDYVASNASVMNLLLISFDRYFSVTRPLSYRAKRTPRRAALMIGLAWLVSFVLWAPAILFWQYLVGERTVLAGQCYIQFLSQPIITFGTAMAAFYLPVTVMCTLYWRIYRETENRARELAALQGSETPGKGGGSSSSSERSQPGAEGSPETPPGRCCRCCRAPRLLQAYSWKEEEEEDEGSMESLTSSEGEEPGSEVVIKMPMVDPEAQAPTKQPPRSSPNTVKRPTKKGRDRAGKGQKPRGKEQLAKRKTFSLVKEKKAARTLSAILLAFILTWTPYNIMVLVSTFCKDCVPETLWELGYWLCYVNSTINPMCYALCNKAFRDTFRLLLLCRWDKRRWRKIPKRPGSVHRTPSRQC
Chain of Beta-2 adrenergic receptor (Homo sapiens) (P07550 whole entry, looked up): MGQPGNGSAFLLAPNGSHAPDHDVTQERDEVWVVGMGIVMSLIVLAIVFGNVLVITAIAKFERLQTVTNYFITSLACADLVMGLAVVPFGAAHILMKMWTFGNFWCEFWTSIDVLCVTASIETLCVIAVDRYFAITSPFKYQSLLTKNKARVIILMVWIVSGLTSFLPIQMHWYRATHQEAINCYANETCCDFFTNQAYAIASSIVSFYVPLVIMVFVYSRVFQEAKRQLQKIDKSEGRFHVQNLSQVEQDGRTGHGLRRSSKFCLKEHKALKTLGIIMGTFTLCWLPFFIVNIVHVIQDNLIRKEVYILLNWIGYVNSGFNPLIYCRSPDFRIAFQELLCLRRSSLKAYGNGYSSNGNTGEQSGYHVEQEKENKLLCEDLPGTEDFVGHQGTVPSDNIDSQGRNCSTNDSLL
Chain of Gonadotropin-releasing hormone receptor (Homo sapiens) (P30968 whole entry, looked up): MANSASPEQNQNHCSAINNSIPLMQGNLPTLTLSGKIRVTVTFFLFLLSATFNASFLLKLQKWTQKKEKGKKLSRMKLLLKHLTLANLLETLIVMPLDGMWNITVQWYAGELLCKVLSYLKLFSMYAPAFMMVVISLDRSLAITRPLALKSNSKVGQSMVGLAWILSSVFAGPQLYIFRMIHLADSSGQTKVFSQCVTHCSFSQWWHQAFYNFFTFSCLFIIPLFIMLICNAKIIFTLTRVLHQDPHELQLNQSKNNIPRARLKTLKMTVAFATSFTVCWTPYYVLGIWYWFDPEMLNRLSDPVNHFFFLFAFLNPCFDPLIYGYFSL
Chain of D(2) dopamine receptor (Homo sapiens) (P14416 whole entry, looked up): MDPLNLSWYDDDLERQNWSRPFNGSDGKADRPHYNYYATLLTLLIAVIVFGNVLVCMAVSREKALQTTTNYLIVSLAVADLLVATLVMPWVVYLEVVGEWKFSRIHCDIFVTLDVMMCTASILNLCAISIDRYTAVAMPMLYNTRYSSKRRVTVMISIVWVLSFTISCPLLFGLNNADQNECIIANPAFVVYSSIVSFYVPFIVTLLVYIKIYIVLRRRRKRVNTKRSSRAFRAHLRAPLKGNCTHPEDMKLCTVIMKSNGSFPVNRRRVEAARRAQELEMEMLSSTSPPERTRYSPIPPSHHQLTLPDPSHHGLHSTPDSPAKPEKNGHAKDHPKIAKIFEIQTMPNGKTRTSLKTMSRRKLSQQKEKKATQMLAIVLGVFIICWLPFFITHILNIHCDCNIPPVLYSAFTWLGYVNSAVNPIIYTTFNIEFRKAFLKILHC
Chain of 5-hydroxytryptamine receptor 2A (Homo sapiens) (P28223 whole entry, looked up): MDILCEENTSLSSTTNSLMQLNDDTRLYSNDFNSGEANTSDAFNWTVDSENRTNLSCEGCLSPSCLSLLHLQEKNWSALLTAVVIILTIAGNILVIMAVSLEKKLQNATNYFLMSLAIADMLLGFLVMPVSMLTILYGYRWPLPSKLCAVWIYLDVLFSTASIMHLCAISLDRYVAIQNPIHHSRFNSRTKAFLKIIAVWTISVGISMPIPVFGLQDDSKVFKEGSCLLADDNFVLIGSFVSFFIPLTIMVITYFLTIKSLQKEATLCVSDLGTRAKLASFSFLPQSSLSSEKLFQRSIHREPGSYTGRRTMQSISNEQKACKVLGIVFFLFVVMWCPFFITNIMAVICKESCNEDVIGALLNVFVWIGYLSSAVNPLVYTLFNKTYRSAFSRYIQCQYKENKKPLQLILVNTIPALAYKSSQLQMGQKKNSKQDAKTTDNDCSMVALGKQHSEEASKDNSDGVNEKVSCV

Turning to `Cc1cccc(C)c1NC(=O)CN1CCCC1=O`, the Potency entry in [1], in test [2], in test [3], in [4], in [5] and in [6] was “inactive” each time. Besides, the Potency entry in [7], in [8], in test [9], in test [10], in [11] and in test [12] was “inactive” each time. Besides, the Potency entry in test [13], in [14], in [15], in [16], in test [17] and in test [18] was “inactive” in each case.

Regarding `COC(=O)c1c(C(F)F)nc(C(F)(F)F)c(C2=NCCS2)c1CC(C)C`, the Potency result in [1], in test [2], in test [3], in test [4], in test [5] and in test [6] was “inactive” throughout. Besides, the Potency result in test [7], in test [8], in test [9], in test [10], in test [11] and in test [12] was “inactive” each time. Besides, the Potency result in test [13], in [19], in test [15], in [16], in test [17] and in [20] was “inactive” in each case. Further, in test [18], the Potency result was “inactive”.

For `ClCCBr`, the Potency entry in test [1], in [2], in test [3], in test [4], in test [5] and in test [6] was “inactive” throughout. In addition, the Potency entry in test [7], in test [8], in [9], in [10], in test [11] and in test [12] was “inactive” throughout. The Potency entry in test [13], in test [14], in test [15], in [17], in [20] and in [18] was “inactive” in each case.

Take `O=C1C(Cl)=C(Cl)C(=O)c2ccccc21`: the Potency in [1] was 24.4 µM (active) and 48.6 µM (active); in [2] it was 5.46 µM (active) and 8.63 µM (active); in [3] it was 34.8 µM (active); in test [8] it was 14.5 µM (active); in [12], 26.6 µM (active); in test [13], 6.94 µM (active). For the same molecule, the Potency in test [18] is 21.7 µM (active). For the same molecule, the Potency entry in [4], in [5], in [6], in test [7], in test [9] and in test [10] was “inactive” each time. The Potency result in test [11], in test [14], in [19] and in test [20] was “inactive” throughout.

For `CCCCOCCOC(C)=O`, the Potency entry in [1], in test [2], in [3], in test [4], in test [5] and in test [6] was “inactive” each time. For the same molecule, the Potency result in test [7], in [8], in [9], in test [10], in test [11] and in [12] was “inactive” in each case. The Potency result in test [13], in test [14], in [15], in test [17], in test [20] and in test [18] was “inactive” each time.

For the molecule `CN1C(=O)NC(=O)C(C)(C2=CCCCC2)C1=O` (stereo unspecified), the Potency result in test [1], in test [2], in test [3], in test [4], in test [5] and in test [6] was “inactive” in each case. The Potency entry in [7], in test [8], in [9], in test [10], in test [11] and in test [12] was “inactive” each time. For the same molecule, the Potency result in [13], in [19], in test [15], in [16], in [17] and in test [20] was “inactive” throughout. Moreover, the Potency result in [18] is “inactive”.

Take `NCCc1ccc(O)cc1`: the Potency entry in test [1], in test [3], in test [4], in test [5], in test [6] and in test [7] was “inactive” in each case. In addition, the Potency entry in [8], in [9], in test [10], in test [11], in [19] and in [15] was “inactive” in each case. In addition, the Potency result in test [16], in test [17], in test [20] and in [18] was “inactive” in each case. The Potency in [2] was 29.8 µM (active); in test [12], 4.17 µM (active) and inactive; in test [13], 5.45 µM (active) and 8.49 µM (active).

As for `O=C(NC(=O)c1c(F)cccc1F)Nc1cc(Cl)c(OC(F)(F)C(F)C(F)(F)F)cc1Cl` (stereo unspecified), the Potency result in [1], in test [2], in test [3], in test [4], in test [5] and in test [6] was “inactive” in each case. Also, the Potency result in test [7], in [8], in [9], in test [10], in test [11] and in test [12] was “inactive” each time. For the same molecule, the Potency result in test [13], in [15], in test [16], in test [17] and in test [20] was “inactive” in each case. The Potency in test [14] is 9.42 µM (active).

Values taken from PubChem BioAssay (Tox21).
